A short description of experiment [1]: qHTS profiling of the MIPE4 collection as inhibitors of Plasmodium falciparum (3D7) proliferation (AID 743344).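 Note: scaled between DMSO vehicle wells and 0.29 µM artemisinin as full inhibition.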 Conditions: P. falciparum 3D7 in erythrocytes, SYBR Green DNA fluorescence, 72 h; at 28.5 µM unless noted. An outline of the steps:
(§1)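 Erythrocytes infected with P. falciparum (0.3% parasitemia, 2.5% hematocrit) incubated with compounds 72 h at 37 C, 5% CO2. Lysis with saponin/Triton buffer containing SYBR Green I, overnight at room temperature in the dark; DNA fluorescence (485/535 nm) normalised to 0.29 uM artemisinin and DMSO.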

Experiment [2] can be described thus: qHTS profiling of the MIPE4 collection as inhibitors of Plasmodium falciparum (DD2) proliferation (AID 743345). Conditions: P. falciparum Dd2 in erythrocytes, SYBR Green DNA, 72 h; at 28.5 µM unless noted. Put shortly:
as §1
On the technique in general: In qHTS, concentration-response curves come from the screen itself.

Experiment [3] is described as follows: qHTS profiling of the MIPE4 collection as inhibitors of Plasmodium falciparum (DD2) proliferation (Rep 2) (AID 743346). Conditions: P. falciparum Dd2 in erythrocytes, SYBR Green DNA, 72 h; at 28.5 µM unless noted. An outline of the steps: as §1
A short description of experiment [4]: qHTS profiling of the MIPE4 collection as inhibitors of Plasmodium falciparum (HB3) proliferation (AID 743347).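 Note: plate controls were DMSO vehicle wells for no effect and artemisinin wells for full effect.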 The following applies: P. falciparum HB3 in erythrocytes, SYBR Green DNA, 72 h; at 28.5 µM unless noted. An outline of the steps:
as §1

A short description of experiment [5]: High-throughput drug toxicity screening in the BPDCN cell line Gen2.2 (AID 1224824).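 Note: cells exposed to compounds for 48 h before reading.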 The following applies: Gen2.2 BPDCN cells; at 45.8 µM (top of the series) unless noted. Put shortly:
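Gen2.2, 500 cells/well, phenol red-free RPMI/10% FBS/Pen-Strep; 48 h cpd, 37 °C/5% CO2; CTG lum, 15 min RT. Norm: DMSO = 100%, bortezomib 9.2 uM final = 0%.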

The nature of experiment [6]: High-throughput drug toxicity screening in the BPDCN cell line Cal-1 (AID 1224825). Conditions: Cal-1 BPDCN cell viability, qHTS; at 45.8 µM (top of the series) unless noted. An outline of the steps:
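Cal-1 cells, 500 per well in phenol-red-free RPMI with 10% FBS, exposed to compounds for 48 hours at 37C, 5% CO2. Viability read by CellTiter-Glo luminescence; percent activity normalized to DMSO (100%) and 9.2 uM bortezomib final (0%).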

For `COc1cccc2c(NCc3ccccc3)nc(-n3c(N)nc4ccccc43)nc12`, in experiment [1], the parasite growth, % of DMSO control came out at 5.92%. The parasite growth remaining, % of DMSO control (lower = more inhibition) in experiment [2] is 5.67%. In experiment [3], this compound displayed a parasite growth, % of control (lower = inhibition) of 11.4%. Moreover, the growth, % of control in experiment [4] came out at 3.05%. In experiment [5], the cell viability, % of control (lower = more cytotoxic) is 3.5%. This compound registered a viability (% of control) in experiment [6] of 2.1%.

As for `COc1cc2c(NC3CCN(C(C)C)CC3)nc(C3CCCCC3)nc2cc1OCCCN1CCCC1`, the parasite growth, % of DMSO control in experiment [1] is 5.09%. The compound further registered a parasite growth remaining, % of DMSO control (lower = more inhibition) in experiment [2] of 6.68%. The compound further gave a parasite growth, % of control (lower = inhibition) in experiment [3] of 10.3%. Moreover, the growth, % of control in experiment [4] turned out to be 4.41%. The cell viability, % of control (lower = more cytotoxic) in experiment [5] amounted to 9.63%. For the same compound, in experiment [6], the viability (% of control) is 4.14%.

Turning to `COc1cc2c(cc1-c1c(C)noc1C)ncc1[nH]c(=O)n([C@H](C)c3ccccn3)c12`, in experiment [1], the parasite growth, % of DMSO control is 67.1%. This compound registered a parasite growth remaining, % of DMSO control (lower = more inhibition) in experiment [2] of 97.3%. Besides, the parasite growth, % of control (lower = inhibition) in experiment [3] is 86.2%. Moreover, in experiment [4], the growth, % of control came out at 74.1%. In experiment [5], the cell viability, % of control (lower = more cytotoxic) was 65.5%. The same compound gave a viability (% of control) in experiment [6] of 7.22%.

`CCS(=O)(=O)c1cccc(-c2cc(C(=O)NC3CCN(C)CC3)c(C)c3[nH]c4ncc(C)cc4c23)c1` gave a parasite growth, % of DMSO control in experiment [1] of 5.84%. The compound also gave a parasite growth remaining, % of DMSO control (lower = more inhibition) in experiment [2] of 9.76%. This compound also registered a growth, % of control in experiment [4] of 7.05%. Besides, the cell viability, % of control (lower = more cytotoxic) in experiment [5] came out at 7.25%. The viability (% of control) in experiment [6] was 2.47%.

Compound `CNC(=O)c1ccccc1Nc1nc(Nc2ccc(N3CCOCC3)cc2OC)ncc1Cl` gave a parasite growth, % of DMSO control in experiment [1] of 10.8%. For the same compound, in experiment [2], the parasite growth remaining, % of DMSO control (lower = more inhibition) was found to be 10.3%. Also, the parasite growth, % of control (lower = inhibition) in experiment [3] was 22.9%. Also, the growth, % of control in experiment [4] is 7.48%. For the same compound, in experiment [5], the cell viability, % of control (lower = more cytotoxic) worked out at 18.7%. This compound showed a viability (% of control) in experiment [6] of 7.05%.

Compound `CN(C)Cc1c(C(=O)NCCOc2ccc(C(=O)NO)cc2)oc2ccccc12` gave a parasite growth, % of DMSO control in experiment [1] of 5.24%. Also, the parasite growth remaining, % of DMSO control (lower = more inhibition) in experiment [2] came out at 7.04%. The parasite growth, % of control (lower = inhibition) in experiment [3] came out at 7.09%. Besides, the growth, % of control in experiment [4] came to 6.43%. Besides, in experiment [5], the cell viability, % of control (lower = more cytotoxic) came to 38.7%. For the same compound, the viability (% of control) in experiment [6] amounted to 5.5%.

`CC(C)c1cc(-c2n[nH]c(=O)n2-c2ccc3c(ccn3C)c2)c(O)cc1O` displayed a parasite growth, % of DMSO control in experiment [1] of 5.55%. The compound also yielded a parasite growth remaining, % of DMSO control (lower = more inhibition) in experiment [2] of 8.22%. Also, in experiment [4], the growth, % of control was 1.94%. Further, in experiment [5], the cell viability, % of control (lower = more cytotoxic) worked out at 4.99%. Moreover, the viability (% of control) in experiment [6] was found to be 10.7%.

For `Cc1cc(Nc2nc(N[C@@H](C)c3ccc(F)cc3)c(C#N)cc2F)n[nH]1`, the parasite growth, % of DMSO control in experiment [1] worked out at 7.05%. In experiment [2], this compound showed a parasite growth remaining, % of DMSO control (lower = more inhibition) of 7.99%. The compound also returned a parasite growth, % of control (lower = inhibition) in experiment [3] of 9.75%. In experiment [4], this compound returned a growth, % of control of 6.34%. Also, in experiment [5], the cell viability, % of control (lower = more cytotoxic) was 218%. This compound displayed a viability (% of control) in experiment [6] of 12.6%.

For the compound `COCCOc1ccc2c(c1)ncn2-c1ccc2cccc(N3CCC(N)CC3)c2n1`, the parasite growth, % of DMSO control in experiment [1] is 5.56%. In experiment [2], this compound returned a parasite growth remaining, % of DMSO control (lower = more inhibition) of 7.14%. Further, the growth, % of control in experiment [4] amounted to 4.14%. The cell viability, % of control (lower = more cytotoxic) in experiment [5] is 3.06%. The compound also came in with a viability (% of control) in experiment [6] of 1.98%.

Turning to `COc1cc(C(=O)N2CCC(N3CCN(C)CC3)CC2)ccc1Nc1ncc2c(n1)N(C)c1ccccc1C(=O)N2C`, the parasite growth, % of DMSO control in experiment [1] was determined as 5.57%. Also, in experiment [2], the parasite growth remaining, % of DMSO control (lower = more inhibition) was 7.18%. In experiment [4], this compound came in with a growth, % of control of 5.31%. Besides, in experiment [5], the cell viability, % of control (lower = more cytotoxic) came to 2.17%. The compound further gave a viability (% of control) in experiment [6] of 3.29%.

In the case of `CC=CC1=C(C(=O)O)N2C(=O)[C@H](NC(=O)[C@H](N)c3ccc(O)cc3)[C@@H]2SC1`, in experiment [1], the parasite growth, % of DMSO control turned out to be 99.8%. Moreover, in experiment [2], the parasite growth remaining, % of DMSO control (lower = more inhibition) amounted to 99.9%. For the same compound, the parasite growth, % of control (lower = inhibition) in experiment [3] was determined as 99.4%. The compound also yielded a growth, % of control in experiment [4] of 88%. Also, the cell viability, % of control (lower = more cytotoxic) in experiment [5] amounted to 52.6%. Also, the viability (% of control) in experiment [6] stood at 89.2%.

Consider `CN(C1CCc2c(c3ccccc3n2CC(=O)O)C1)S(=O)(=O)c1ccc(F)cc1` (configuration not stated), for which the parasite growth, % of DMSO control in experiment [1] amounted to 15.9%. This compound also returned a parasite growth remaining, % of DMSO control (lower = more inhibition) in experiment [2] of 93.1%. Besides, the growth, % of control in experiment [4] is 19.9%. For the same compound, the cell viability, % of control (lower = more cytotoxic) in experiment [5] amounted to 243%. In experiment [6], the viability (% of control) amounted to 39.5%.

For the origin of these results see PubChem BioAssay (NCATS).
